{
  "source": "the supplement of paper PMC12282887",
  "tested_on": "E. coli BW25113 marRABp lux reporter",
  "assay": "promoter activity interaction Z-score (Lux/OD deviation from empty-vector control); higher = stronger promoter induction by the compound",
  "procedure": "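E. coli BW25113 (wild type or ΔmarA/ΔsoxS/Δrob) carrying pTU175 luxCDABE promoter reporters was grown in LB in 384-well plates at 37°C with each of 94 compounds at 4 two-fold concentrations, in biological duplicates. Luminescence and OD600 were read every 30 min for 12 h and integrated as AUC over 8 h (0-8 h WT, 1-9 h mutants). Lux AUC was divided by OD AUC; the interaction score is the residual of a Huber robust fit of each promoter against the empty-vector control, then Z-transformed per promoter.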",
  "note": "± gives the standard deviation of the averaged measurements.",
  "data": [
    {"smiles": "Nc1ccc(C(=O)O)c(O)c1", "note": "[4-Aminosalicylic acid]", "values": [
      {"measurement": "promoter activity interaction Z-score", "setting": "19.1 µg/ml, genetic background: wild type", "result": "0.109 ± 0.4"},
      {"measurement": "promoter activity interaction Z-score", "setting": "19.1 µg/ml, genetic background: ΔmarA", "result": "0.307 ± 0.0067"},
      {"measurement": "promoter activity interaction Z-score", "setting": "19.1 µg/ml, genetic background: Δrob", "result": "0.19 ± 0.12"},
      {"measurement": "promoter activity interaction Z-score", "setting": "19.1 µg/ml, genetic background: ΔsoxS", "result": "0.147 ± 0.18"},
      {"measurement": "promoter activity interaction Z-score", "setting": "38.3 µg/ml, genetic background: wild type", "result": "0.0516 ± 0.015"},
      {"measurement": "promoter activity interaction Z-score", "setting": "38.3 µg/ml, genetic background: ΔmarA", "result": "0.172 ± 0.09"},
      {"measurement": "promoter activity interaction Z-score", "setting": "38.3 µg/ml, genetic background: Δrob", "result": "0.493 ± 0.39"},
      {"measurement": "promoter activity interaction Z-score", "setting": "38.3 µg/ml, genetic background: ΔsoxS", "result": "0.161 ± 0.086"},
      {"measurement": "promoter activity interaction Z-score", "setting": "76.6 µg/ml, genetic background: wild type", "result": "-0.0573 ± 0.025"},
      {"measurement": "promoter activity interaction Z-score", "setting": "76.6 µg/ml, genetic background: ΔmarA", "result": "-0.242 ± 0.12"},
      {"measurement": "promoter activity interaction Z-score", "setting": "76.6 µg/ml, genetic background: Δrob", "result": "0.384 ± 0.31"},
      {"measurement": "promoter activity interaction Z-score", "setting": "76.6 µg/ml, genetic background: ΔsoxS", "result": "-0.0494 ± 0.21"},
      {"measurement": "promoter activity interaction Z-score", "setting": "153.1 µg/ml, genetic background: wild type", "result": "0.642 ± 0.055"},
      {"measurement": "promoter activity interaction Z-score", "setting": "153.1 µg/ml, genetic background: ΔmarA", "result": "0.698 ± 0.021"},
      {"measurement": "promoter activity interaction Z-score", "setting": "153.1 µg/ml, genetic background: Δrob", "result": "0.956 ± 0.3"},
      {"measurement": "promoter activity interaction Z-score", "setting": "153.1 µg/ml, genetic background: ΔsoxS", "result": "0.968 ± 0.13"}
    ]},
    {"smiles": "NC[C@H](O)c1ccc(O)c(O)c1", "note": "[Noradrenalin]", "values": [
      {"measurement": "promoter activity interaction Z-score", "setting": "20 µg/ml, genetic background: wild type", "result": "0.189 ± 0.16"},
      {"measurement": "promoter activity interaction Z-score", "setting": "20 µg/ml, genetic background: ΔmarA", "result": "0.444 ± 0.053"},
      {"measurement": "promoter activity interaction Z-score", "setting": "20 µg/ml, genetic background: Δrob", "result": "0.108 ± 0.12"},
      {"measurement": "promoter activity interaction Z-score", "setting": "20 µg/ml, genetic background: ΔsoxS", "result": "0.239 ± 0.13"},
      {"measurement": "promoter activity interaction Z-score", "setting": "39.9 µg/ml, genetic background: wild type", "result": "0.0664 ± 0.085"},
      {"measurement": "promoter activity interaction Z-score", "setting": "39.9 µg/ml, genetic background: ΔmarA", "result": "0.371 ± 0.24"},
      {"measurement": "promoter activity interaction Z-score", "setting": "39.9 µg/ml, genetic background: Δrob", "result": "0.256 ± 0.08"},
      {"measurement": "promoter activity interaction Z-score", "setting": "39.9 µg/ml, genetic background: ΔsoxS", "result": "0.078 ± 0.037"},
      {"measurement": "promoter activity interaction Z-score", "setting": "79.8 µg/ml, genetic background: wild type", "result": "0.253 ± 0.15"},
      {"measurement": "promoter activity interaction Z-score", "setting": "79.8 µg/ml, genetic background: ΔmarA", "result": "-0.0312 ± 0.044"},
      {"measurement": "promoter activity interaction Z-score", "setting": "79.8 µg/ml, genetic background: Δrob", "result": "-0.0145 ± 0.019"},
      {"measurement": "promoter activity interaction Z-score", "setting": "79.8 µg/ml, genetic background: ΔsoxS", "result": "0.36 ± 0.27"},
      {"measurement": "promoter activity interaction Z-score", "setting": "159.6 µg/ml, genetic background: wild type", "result": "0.17 ± 0.12"},
      {"measurement": "promoter activity interaction Z-score", "setting": "159.6 µg/ml, genetic background: ΔmarA", "result": "-0.0497 ± 0.011"},
      {"measurement": "promoter activity interaction Z-score", "setting": "159.6 µg/ml, genetic background: Δrob", "result": "0.0596 ± 0.2"},
      {"measurement": "promoter activity interaction Z-score", "setting": "159.6 µg/ml, genetic background: ΔsoxS", "result": "0.217 ± 0.22"}
    ]}
  ]
}
